# Assay outcomes (PubChem)
# Only some compounds are listed: those with a hit (about 9.2% of all), similar ones and a draw of the others.
# NPC1 prom act – activates the NPC1 promoter | Huh7 NPC1 promoter luciferase reporter, 24 h | Potency, µM (doses to about 9.22 µM), for inactives: at the top dose activation, most hits filed as activators | 320,000 tested, 2.4% active; note: % of control where 0% means no effect; nearly all actives have a fitted effect of over 60% in size
#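 Cells: Huh7 expressing luciferase under the NPC1 promoter, 1500/well. Seeded 2 h, compound added, incubated 24 h at 37 °C. Luciferase reagent, 10 min ambient, then luminescence.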
# SMN2 splice up – increases expression of the SMN2 splice variant; HEK293 SMN2-luciferase splicing reporter, luminescence, 30-36 h; Potency, µM (series often up to 46.1 µM), for the others: top-dose activity change, positive = activation, usual class: activators; 210,000 tested, 2.8% active; AID 1458; note: % of control where 0% means no effect; nearly all actives have a fitted effect of over 55% in size
#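 HEK293 cells carry an SMN2 […]–luciferase reporter in which exon 7 inclusion puts luciferase in frame. Cells were plated 10-12 h before compound addition, then incubated 30-36 h at 37C. ONE-Glo luminescence was read; sodium butyrate at 4.5 mM final served as control.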
# FLuc modulator – firefly luciferase modulation, counter-screen for miR-21 project; 360,000 tested, 6.9% active; P08659; purified FLuc, Km substrates, luminescence inhibition; Potency, µM (highest dose often 57.5 µM), for inactives: at the highest dose activity change, negative = inhibition, usual class: inhibitors; AID 588342;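 note: plate controls were vehicle for no effect and reference inhibitor for full effect; nearly all actives have a fitted effect of over 55% in size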
# Target sequence (P08659 whole entry, looked up): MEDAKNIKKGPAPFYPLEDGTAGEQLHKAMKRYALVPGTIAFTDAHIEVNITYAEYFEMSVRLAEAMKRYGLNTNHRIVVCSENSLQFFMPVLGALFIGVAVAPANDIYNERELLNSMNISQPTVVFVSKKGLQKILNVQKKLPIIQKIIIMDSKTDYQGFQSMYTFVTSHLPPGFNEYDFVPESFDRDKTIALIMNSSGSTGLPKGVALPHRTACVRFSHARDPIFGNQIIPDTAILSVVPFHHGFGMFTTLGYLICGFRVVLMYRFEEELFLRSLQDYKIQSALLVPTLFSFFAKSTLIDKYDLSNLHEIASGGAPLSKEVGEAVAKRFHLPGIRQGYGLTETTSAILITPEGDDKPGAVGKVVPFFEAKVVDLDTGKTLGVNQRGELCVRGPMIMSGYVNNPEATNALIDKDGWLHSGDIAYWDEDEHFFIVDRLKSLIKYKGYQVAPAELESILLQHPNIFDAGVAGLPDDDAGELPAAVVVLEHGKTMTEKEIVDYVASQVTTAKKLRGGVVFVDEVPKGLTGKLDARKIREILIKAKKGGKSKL
#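 Biochemical qHTS of compounds, final roughly 60 µM downward over six points, against 10 nM purified firefly luciferase using Km concentrations of substrates (10 uM D-luciferin, 10 uM ATP) in Tris acetate pH 7.5 buffer; luminescence output.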
# Rab9 prom act – activators of Rab9 promoter; Potency, µM (doses to about 9.22 µM), for the others: at the top dose activation, negative = inhibition, usual class: activators; 320,000 tested, 2.8% active; Huh7 Rab9 promoter-luciferase reporter, luminescence, 24 h; note: % of control where 0% means no effect; nearly all actives have a fitted effect of over 60% in size
#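 Luminescence from Amplite-detected luciferase (10 minutes, ambient) reports Rab9 promoter activation. Before that, stable Rab9-luciferase Huh7 cells (1500/well, reduced-serum OP-MEM I plus 10% FBS) were exposed to compound for 24 hours at 37C.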
# ELG1 repair inh – inhibitors of ELG1-dependent DNA repair in HEK293T cells | HEK293T ELG1-luciferase reporter, luminescence, 16 h; DNA damage induced by 5-fluorouridine | 330,000 tested, 2.3% active | Potency, µM (top dose mostly 46.1 µM), for the others: top-dose activity change, negative = inhibition, actives largely listed as inhibitors | AID 504467; note: % is set by controls: 0 for no effect and ±100 for the full control effect; nearly all actives have a fitted effect of over 55% in size
#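 Cells (2,000 per well) received 5-fluorouridine plus test compound or DMSO and were incubated 16 hr at 37 °C, 5% CO2. Luciferase activity was read by luminescence 30 min after ONE-Glo addition; signal suppression marked inhibition of damage-induced ELG1 function.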
# ELG1 genotoxic – genotoxicity induction in ELG1-luciferase HEK293T cells | HEK293T ELG1-luciferase reporter, luminescence, 16 h | 330,000 tested, 1.3% active | Potency, µM (series often up to 46 µM), for inactives: at the top dose activity change, positive = activation, hits mostly activators; note: % of control where 0% means no effect; nearly all actives have a fitted effect of over 60% in size
#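 ELG1-luciferase HEK293T cells, 2,000/well; compound pinned in; 16 hr, 37 °C, 5% CO2; ONE-Glo, 30 min RT; luminescence on CCD imager.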
# An asterisk follows results filed as active; ? = inconclusive; . = no result shown; [ ] = another dose, or the depositor's remark. Calls come from the whole dose curve; as a rule, active = well fitted curve in the direction sought with a large enough effect; inconclusive = small, poorly fitted or top-dose-only effect, or another doubt; inactive = no such curve, though single readings can be large; an effect the other way counts as inactive or inconclusive. Potency is the fitted concentration of half-maximal effect.
SMILES,NPC1 prom act,SMN2 splice up,FLuc modulator,Rab9 prom act,ELG1 repair inh,ELG1 genotoxic
O=C(NOCc1ccccc1)c1coc(-c2ccccc2)n1,.,.,.,.,?,2%
Cc1cc2nc(N3C(=O)CNC3=S)sc2cc1C,0.45µM*,4µM*,0.54µM*,0.45µM*,?,18µM*
CC(=O)Nc1ccc(C)c([N+](=O)[O-])c1,-6%,.,-2%,-7%,-1%,3%
COc1ccccc1C1CC(c2c(-c3ccccc3)c3cc(Cl)ccc3[nH]c2=O)=NN1S(C)(=O)=O (configuration not stated),0%,-39%,3%,-3%,?,-6%
CCCc1nc(NCC2CCCO2)c2nnn(Cc3ccccc3)c2n1 (configuration not stated),-2%,-19%,0%,1%,26µM*,-4%
Cc1cccc(Nc2n[nH]c(C)c2[N+](=O)[O-])c1,2.5µM*,?,15µM*,3.2µM*,?,5.8µM*
O=C(CSc1nnc(CNC(=O)c2ccccc2)o1)NCc1ccccc1Cl,6%,.,4%,8%,1%,-1%
CCOc1ccc(C(=O)c2ccccc2C(=O)O)cc1OCC,-2%,3%,1%,-4%,2%,2%
Cc1coc2cc3oc(=O)c(CCC(=O)N[C@@H](CCCNC(N)=O)C(=O)O)c(C)c3cc12,1%,.,2%,5%,0%,-1%
CSc1nsc(SC)c1C(=O)NC(=O)Nc1cccnc1,-3%,.,-1%,0%,5%,1%
O=C(NC1CCCCCC1)c1c2c(nc3ccccc13)CCN(Cc1ccccc1)C2,-1%,8%,3%,-1%,?,-7%
O=C1CCN(Cc2ccccc2)S(=O)(=O)c2c(F)cc(F)cc21,-3%,.,3%,-2%,0%,2%
Cc1ccc(-c2cc(C(=O)NCc3ccco3)no2)cc1,2.8µM*,?,?,2.2µM*,?,?
O=C(Nc1ccccc1-c1nc2ccccc2s1)c1ccc(F)cc1,.,-18%,-1%,.,.,.
CN(C)/C=C1/C(=O)N(c2ccc([N+](=O)[O-])cc2)N=C1c1ccccc1,?,10µM*,7.6µM*,?,?,?
Cc1ccc(-c2nc3ccccn3c2Nc2ccc3c(c2)OCO3)cc1,.,-6%,?,.,.,.
Cc1cccc(NC(=O)Nc2ccccc2)n1,?,.,12µM*,?,?,?
CCOC(=O)c1csc(COc2ccc(OC)cc2)n1,0.45µM*,.,?,0.45µM*,?,9%
O=C(COC(=O)COc1cccc(F)c1)Nc1nc2ccccc2s1,.,.,.,.,?,3%
C(=N\n1cnnc1)/c1ccc(OCc2ccccc2)cc1,0%,-26%,?,8%,?,?
Oc1ccccc1/C=N/Nc1ccccc1,-3%,-4%,7.6µM*,26%,?,?
CN1C(=O)/C(=C\c2ccccc2)Sc2ccc(C(=O)N3CCN(c4ccccn4)CC3)cc21,-5%,-18%,?,6%,-23%,-6%
C=CCNc1ncnc2c1cnn2-c1ccc(Cl)cc1,0.89µM*,2.8µM*,0.85µM*,1.1µM*,?,1.8µM*
COc1ccc2[nH]cc(C(O)CN3CCN(c4ccccc4)CC3)c2c1 (configuration not stated),1%,.,-1%,3%,-21%,-2%
CC(OC(=O)c1ccco1)C(=O)NC1CCCC1 (configuration not stated),-1%,.,2%,3%,4%,-1%
SMILES,NPC1 prom act,SMN2 splice up,FLuc modulator,Rab9 prom act,ELG1 repair inh,ELG1 genotoxic
Cc1nnc(NC(=O)CSc2n[nH]c(-c3ccccc3C)n2)s1,1%,.,-1%,-12%,?,4%
O=S(=O)(Cc1cc(-c2ccccc2Cl)no1)c1ccccc1,?,?,17µM*,2.8µM*,?,?
COc1ccc(C(=O)Cc2nnc(C)s2)cc1,?,?,19µM*,?,?,?
CCOc1ccc(-n2ccn(CC(=O)NCCc3ccccc3)c(=O)c2=O)cc1,-1%,.,-1%,-1%,27%,-5%
CC(=O)c1cccc(Nc2nn(-c3ccc(OC(F)(F)F)cc3)nc2C(C)=O)c1,.,-9%,6µM*,.,.,.
Cc1ccccc1N=C1NC(=O)/C(=C/c2cccn2C)S1,-1%,.,?,-6%,?,0%
CSCc1ccc(C(=O)NCCSc2ccc(Br)cc2)cc1,?,.,19µM*,?,?,?
C[C@@H](C(=O)Nc1ccc2ccccc2c1)[C@@H]1C[C@@]1(C)[C@@H](NS(=O)(=O)c1ccc2ccccc2c1)c1ccccc1,.,-12%,.,.,.,.
Cc1cccc(-c2noc(-c3ccccc3NC(=O)C3CC(=O)N(c4ccccc4C)C3)n2)c1 (configuration not stated),.,.,-1%,.,.,.
CC(C)c1cc(N2CCOCC2)n2ncc(-c3ccccc3)c2n1,2%,.,-4%,2%,11%,2%
Cc1csc2c(N3CCN(C(=O)Nc4ccc(Cl)c(Cl)c4)CC3)ncnc12,-4%,.,?,-2%,18µM*,-8%
COc1cc2c(cc1OC)C(c1ccc(-c3ccc(Cl)cc3Cl)o1)=NCC2,-8%,-20%,15µM*,-4%,?,-13%
O=C1CC(c2ccco2)CC(O)=C1C=Nc1ccc(Br)cc1 (configuration not stated),-4%,7%,-4%,-9%,-1%,1%
Cn1nc(C(=O)Nc2sc3c(c2C#N)CCCC3)ccc1=O,17%,-15%,5.4µM*,29%,?,?
COc1cccc(C(=O)Nc2ccc(NC(C)=O)cn2)c1,?,?,21µM*,?,?,?
CN(C)c1ccc(C(=O)N=c2sccn2C)cc1[N+](=O)[O-],2.2µM*,.,9.5µM*,3.2µM*,?,9.2µM*
CNC(=O)/C(C#N)=C\c1ccc(CNS(=O)(=O)c2ccccc2)o1,0%,0%,0%,6%,-6%,0%
COC(=O)c1cccc(NC(=O)c2ccc3c(c2)C(=O)N(CC2CCCO2)C3=O)c1 (configuration not stated),3%,13%,24µM*,0%,-21%,0%
C(=N\Nc1nccc(-c2cccnc2)n1)/c1ccccc1,1.8µM*,.,4.8µM*,1.3µM*,?,12%
COc1ccccc1N1CCN(S(=O)(=O)CCNC(=O)C(c2ccccc2)c2ccccc2)CC1,.,.,-3%,.,.,.
Cc1cc(C)c(O)c(-c2cc(C(=O)Nc3cccnc3)[nH]n2)c1,19%,.,19µM*,25%,21µM*,-9%
CN(Cc1ccccc1)C(=O)C1CCCN1S(=O)(=O)c1ccc2c(c1)n(C)c(=O)c(=O)n2C (configuration not stated),0%,.,-1%,-9%,8%,-2%
